Source: PubChem (Johns Hopkins Ion Channel Center)
Shown are actives, neighbours in structure and some others; about 1.6% of the full set was active somewhere.
KCNQ2 inh – KCNQ2 (rat) channel inhibition. CHO-K1 KCNQ2, FluxOR thallium flux, 20 min; active compounds read low. B-score at 10 µM. 1.1% of 310,000 active;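 active means fluorescence ratio B-score at most minus 3 library SDs, with starting brightness B-score within 2 library SDs, cut at about -5.5 in these data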
KCNQ2 pot – enhances the rat KCNQ2 potassium channel | O88943 | CHO-K1 KCNQ2, FluxOR thallium flux fluorescence; active compounds read high | B-score at 10 µM | 0.54% of 310,000 active | AID 2239;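 active means fluorescence ratio B-score at least 3 SD of library B-scores, with initial fluorescence B-score within 3 of them, cut at about 5.3 in these data; same plate scores as AID 2156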;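 further: B-score of peak minus minimum over baseline fluorescence ratio after K+ and Tl+ stimulus; positive B-score means potentiation of KCNQ2 with more thallium influx and brighter signal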
Kir21 confirm – confirmation of mouse Kir2.1 potassium channel inhibitors; shares compounds with KCNQ2 pot; Kir2.1-expressing cells, FluxOR thallium flux fluorescence; active compounds read low; Tl flux remaining, % of negative control (active compounds read low), % at 10 µM; 41% of 2,300 active; AID 2032;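 active means Primary-screen hit whose thallium flux fell at least 3 control SD below untreated wells in both duplicates, with normal baseline fluorescence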;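 further: 0% = blank wells without stimulus and 100% = stimulated no-compound controls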
HEK293 Tl flux – alters thallium flux in parental HEK293 cells, Kir2.1 counter-screen; shares compounds with KCNQ2 pot; FluxOR thallium flux fluorescence; 0% = unstimulated blank wells; FluxOR signal as % of negative control (100 = no effect), % at 10 µM; 19% of 2,300 active; AID 2105;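 active means dye signal at least 3 control SD above or below untreated wells in both duplicates, raw fluorescence within 3, either direction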;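 further: percent is based on the flux ratio of peak minus minimum fluorescence over baseline F0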
CHO-K1 ctr – alters thallium flux in parental CHO-K1 cells, KCNQ2 counter-screen; shares compounds with KCNQ2 pot; FluxOR thallium flux fluorescence; zero = vehicle mean+3SD, 100% = vehicle-minus-blank window; activity increase over 3SD of controls, % at 10 µM; 43% of 1,200 active; AID 2282;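 active means signal rise of at least 3 SD above the untreated control mean, in both duplicate wells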;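 further: counter screen of KCNQ2 potentiator hits so any rise reflects channel-independent effects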
KCNQ1 sel pot – selectivity of KCNQ2 potentiators: effect on human KCNQ1 | shares compounds with KCNQ2 pot | CHO KCNQ1 stable, FluxOR thallium flux fluorescence; beyond 3SD, as % of vehicle-control signal | activation over 3SD threshold, % at 10 µM | 28% of 1,200 active;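 active means fluorescence ratio rise of at least 3 SD of vehicle wells above their mean, in both replicate wells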;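 further: 0% = vehicle mean plus 3 SD and 100% = vehicle minus unstimulated blank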
KCNQ2 pot confirm – rat KCNQ2 channel potentiator confirmation; shares compounds with KCNQ2 pot; CHO-KCNQ2 cells, FluxOR thallium flux fluorescence; potentiation, less the hit threshold, % at 10 µM; 68% of 1,200 active; AID 2287;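 active means fluorescence ratio rising 3 SD or more over the vehicle control mean in both replicates, plus primary screen hit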;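 further: peak minus minimum thallium fluorescence divided by baseline after K/Tl stimulus; 0% = vehicle mean plus 3 SD and 100% = vehicle minus unstimulated blank difference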
Kir21 spec – tests whether KCNQ2 potentiators also affect mouse Kir2.1; shares compounds with KCNQ2 pot; HEK293 Kir2.1, FluxOR thallium flux fluorescence; activity over 3SD threshold, % at 10 µM; 2% of 1,200 active;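 active means fluorescence ratio rise of at least 3 SD above the vehicle-control mean, seen in both replicates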;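 further: 0% = vehicle mean plus 3 SD and 100% = vehicle minus no-stimulus blank window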
KCNQ2 W236L pot – KCNQ2 potentiators acting on retigabine-insensitive rat KCNQ2 W236L mutant; shares compounds with KCNQ2 pot; CHO KCNQ2-W236L, automated patch clamp current; current increase over 3SD of negative controls (%), active compounds read high, % at 25 µM; 10% of 940 active;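 active means current increase at least 3 SD of the untreated controls above them in both duplicate recordings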
* = called active by the depositor; i = inactive; . = not tested or not shown.

SMILES	KCNQ2 inh	KCNQ2 pot	Kir21 confirm	HEK293 Tl flux	others
COc1ccccc1N1CCN(/N=C\c2ccccc2)CC1	i	.	.	.
Cc1ccc(C(C)NC(=S)NCc2ccc(F)cc2)cc1C (configuration not stated)	i	8.13*	68.5%*	i	CHO-K1 ctr=0.0*;KCNQ1 sel pot=44.8*;KCNQ2 pot confirm=33.4*;Kir21 spec=-72.9;KCNQ2 W236L pot=i
Cc1ccc(C(=O)c2ccccc2C(=O)Nc2ccccc2)cc1	i	1.66	.	.
COc1cccc(C(=O)NC(C)c2cccc3ccccc23)c1OC (configuration not stated)	i	.	.	.
O=C(O)c1ccn2c(C(=O)c3ccc(Cl)cc3)c(-c3ccccc3)cc2c1	i	8.45*	i	i	CHO-K1 ctr=-6.5;KCNQ1 sel pot=-11.3;KCNQ2 pot confirm=15.5*;Kir21 spec=-25.0;KCNQ2 W236L pot=i
N#Cc1c(C(F)(F)F)cc(-c2ccccc2Cl)[nH]c1=O	i	.	.	.
O=C(NCCc1ccc(Cl)cc1)C1CCCN1C(=O)Nc1ccccc1 (configuration not stated)	i	.	.	.
CC12CCC(c3c(C(=O)O)nn(-c4ccccc4)c31)C2(C)C (configuration not stated)	i	0.88	.	.
Oc1c(Cl)cc(Cl)cc1CNc1ccccn1	i	.	.	.
Cc1ccc(S(=O)(=O)N2CC=C(C(=O)NCc3ccc(F)cc3)CC2)cc1	i	0.02	.	.
COc1cccc(N2CCN(S(=O)(=O)c3ccc(-c4cnc(C5CC5)o4)cc3)CC2)c1	i	0.13	.	.
COc1ccccc1C(=O)NC(=O)CSc1nncn1C(C)C	i	0.26	.	.
CCC(C)c1ccc(NC(=O)C2CC3CCC2C3)cc1 (configuration not stated)	i	26.1*	i	i	CHO-K1 ctr=7.5*;KCNQ1 sel pot=-2.6;KCNQ2 pot confirm=105.0*;Kir21 spec=-39.0;KCNQ2 W236L pot=i
CCC(C)N1C(=O)N(c2cccc(Cl)c2)C(C)(O)CC1(C)C (configuration not stated)	i	.	.	.
Cc1nn(C)c(C(=O)NNC(=S)Nc2ccc(F)cc2)c1[N+](=O)[O-]	i	.	.	.
O=C(CN1C(=O)C(=O)N(Cc2ccccc2)C1=O)Nc1ccc(F)c(Cl)c1	i	2.16	.	.
COc1ccc(C(=O)Nc2nc(-c3cccs3)cs2)cc1	i	1.45	.	.
O=C(CC1CC2CCC1C2)NCc1cccs1 (configuration not stated)	i	5.35*	i	i	CHO-K1 ctr=-18.4;KCNQ1 sel pot=26.6*;KCNQ2 pot confirm=12.7*;Kir21 spec=-35.5;KCNQ2 W236L pot=i
Oc1c(Br)cc(Br)cc1/C=N/n1c(-c2ccccc2)n[nH]c1=S	i	10.5*	i	i	CHO-K1 ctr=12.0*;KCNQ1 sel pot=-9.9;KCNQ2 pot confirm=11.4*;Kir21 spec=-41.5;KCNQ2 W236L pot=i
CCS(=O)(=O)c1ccc(O)c(NC(=O)Nc2ccccc2OC)c1	i	1.26	.	.
CCOc1ccc(NC(=O)CN(C)C(=O)CCCc2c[nH]c3ccccc23)cc1OCC	i	.	.	.
Cc1cc2oc(=O)cc(CN(C)Cc3cccc(F)c3)c2cc1C	i	2.02	.	.
CCN1C(=O)/C(=C/c2cccs2)SC1=Nc1ccc(OC)cc1	i	1.01	.	.
OC(CNCCc1ccc(C(F)(F)F)cc1)COC(c1ccccc1)c1ccccc1 (configuration not stated)	i	.	51.0%*	68.0%*
C=CCc1ccc(OCCN2CCc3ccccc3C2)c(OC)c1	i	0.84	20.0%*	i
Cc1cc(N2CC(C(=O)Nc3nccs3)CC2=O)ccc1C(C)C (configuration not stated)	i	0.03	.	.
COc1ccc(OC)c(C(C)NC(=O)Nc2ccccc2)c1 (configuration not stated)	i	9.56*	.	.	CHO-K1 ctr=-9.4;KCNQ1 sel pot=-12.0;KCNQ2 pot confirm=32.6*;Kir21 spec=-64.0;KCNQ2 W236L pot=i
COc1cc(OC)cc(C(=O)NNC(=O)C(=O)Nc2cc(OC)c(Cl)cc2OC)c1	i	9.3*	i	182.5%*	CHO-K1 ctr=-2.2;KCNQ1 sel pot=-12.9;KCNQ2 pot confirm=-4.3;Kir21 spec=-25.6;KCNQ2 W236L pot=i
Cc1cc(Cl)cc(Br)c1OCCCNCC(C)O (configuration not stated)	i	1.31	27.0%*	i
